# Reference: the OligoGym collection
# Molecular target: CD40
# Assay: pooled miR-30 sensor sort-seq; sequence = guide strand
# Conditions: shRNA
row,Sequence,sensor-assay potency score (higher = more potent)
1,ACAAAGAACAGCACTGACTGTT,0.0373
2,TTTCAGTGAACTCTGTGCAGTC,0.172
3,TTCTGAGGTGCCCTTCTGCTGG,-1.42
4,TCCGTTTCAGTGAACTCTGTGC,-0.4
5,TTTTTCTCTGCATGCAGTGGGT,-0.914
6,TGGTTCTGGATGGACAGCGGTC,-1.56
7,TTGGTCTCACAGCTTGTCCAAG,-1.27
8,TCACTCACCAGTTTCTGTCCTG,0.175
9,TCTCCTGCACTGGAGCAGCAGT,-1.54
10,TTTGATAAAGACCAGCACCAAG,-1.36
11,ATTAGGTACTGTTTTTCTCTGC,-0.104
12,TGTAGCAATCTGCTTGACCCCA,-0.6
13,TTCTTCACAGGTGCAGATGGTG,-0.762
14,TGACTGTTTATTAGGTACTGTT,-0.925
15,AACCCCTGTAGCAATCTGCTTG,-0.675
16,TTGGCATCCATGTAAAGTCTCC,-0.501
17,AAGAACAGCACTGACTGTTTAT,-1.08
18,TATTGGTTGGCTTCTTGGCCAC,-0.723
19,TTTTCTCTGCATGCAGTGGGTG,-0.932
20,TATTAGGTACTGTTTTTCTCTG,-0.885
21,TAGCAATCTGCTTGACCCCAAA,-1.28
22,TTCCGTTTCAGTGAACTCTGTG,0.749
23,TACAGTGCCAGCCTTCTTCACA,-1.17

# Molecular target: CD48
# Assay: as above
# Conditions: shRNA
row,Sequence,sensor-assay potency score (higher = more potent)
1,TATACAGTCTCTGTCCTGGTGA,-0.4
2,TAATGTTGTCACAATTTTGGGT,0.114
3,TTCTACAATCTTCTGGTCGAAA,-0.694
4,TCAATTTTGATGACAGGCTTGG,0.186
5,TTGGATTCAAAGTACTTAGATT,-1.05
6,TTGCTGCTCACAGAATTGCTGA,-0.332
7,TTCAAGCACACTGTTCTGGAGC,-0.656
8,TGAGGATCAAGTCTGACCCTGC,0.0902
9,TATCACACATGACAGTTTCAAA,-1.19
10,TGATCTTCCATTCTTGCTCATT,-1.23
11,TTCTATCTTCTCAATTTTGATG,-0.753
12,TGTAGTTTACAGACTCGCCAGG,-0.895
13,TACAGGGTCAAGCACTTGCAGC,-1.55
14,TTGGCAAGTATAACACCTGGAG,-0.157
15,TTAACTTGAAAATCCTCGTTGA,1.27
